# In paper PMC7862700, “An all-to-all approach to the identification of sequence-specific readers for epigenetic DNA modifications on cytosine”:
# Assays:
# Experiment in all cases: DAPPL (digital affinity profiling via proximity ligation, sequencing); 10 mM Tris-HCl pH 7.5, 50 mM NaCl, 1 mM DTT, 4% glycerol, room temperature, 30 min; GST-TFs on glutathione beads, 16-mer random dsDNA library, 0.1% formaldehyde crosslink after washing; high values mean tight binding
# FLI1 = biological target: T1, FLI1 (Homo sapiens, UniProt Q01543 1-452); conditions: protein: recombinant; tags: N-terminal GST; dsDNA, one strand shown
# T1 sequence: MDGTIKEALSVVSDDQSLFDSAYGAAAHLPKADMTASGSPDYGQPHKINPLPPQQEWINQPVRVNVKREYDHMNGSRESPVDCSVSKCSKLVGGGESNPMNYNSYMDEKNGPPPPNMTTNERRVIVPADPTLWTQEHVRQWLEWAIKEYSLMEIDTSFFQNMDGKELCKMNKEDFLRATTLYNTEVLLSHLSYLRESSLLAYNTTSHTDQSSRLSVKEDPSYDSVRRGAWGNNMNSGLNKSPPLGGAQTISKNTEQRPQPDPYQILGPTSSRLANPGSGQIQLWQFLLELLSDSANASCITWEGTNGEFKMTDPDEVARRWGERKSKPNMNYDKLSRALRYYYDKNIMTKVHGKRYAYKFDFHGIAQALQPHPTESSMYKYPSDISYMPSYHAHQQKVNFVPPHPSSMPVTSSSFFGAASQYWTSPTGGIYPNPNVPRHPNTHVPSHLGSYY
# Summary of the method: (§1)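 Yeast served to express human transcription factors as GST fusions, which were then captured on glutathione beads and labelled with DNA barcodes. Pooled with a tag-only sample, they were incubated with 200 nmole of a 16-mer random double-stranded DNA library for 30 min at room temperature in Tris/NaCl/DTT/glycerol buffer, washed, crosslinked with 0.1% formaldehyde, ligated by proximity, amplified by PCR and sequenced. Dividing each hexamer's read frequency for a factor by its frequency for the tag-only sample gives the binding signal.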
# ELK1 = biological target: T2, ELK1 (Homo sapiens, UniProt P19419 1-428); conditions: protein: recombinant; tags: N-terminal GST; dsDNA, one strand shown
# T2 sequence: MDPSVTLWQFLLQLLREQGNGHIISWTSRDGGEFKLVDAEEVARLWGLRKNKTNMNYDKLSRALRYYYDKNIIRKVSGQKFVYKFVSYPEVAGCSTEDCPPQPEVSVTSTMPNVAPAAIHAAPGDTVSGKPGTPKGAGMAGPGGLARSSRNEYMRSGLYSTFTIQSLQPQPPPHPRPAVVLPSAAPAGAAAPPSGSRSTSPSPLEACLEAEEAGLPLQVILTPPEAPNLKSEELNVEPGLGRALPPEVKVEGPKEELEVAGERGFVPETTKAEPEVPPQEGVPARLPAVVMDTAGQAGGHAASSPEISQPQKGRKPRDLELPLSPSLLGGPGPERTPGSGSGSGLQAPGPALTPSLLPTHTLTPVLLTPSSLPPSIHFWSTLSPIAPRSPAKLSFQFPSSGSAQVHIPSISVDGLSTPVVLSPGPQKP
# Summary of the method: as §1
# GABPA = biological target: T3, GABPA (Homo sapiens, UniProt Q06546 1-454); conditions: protein: recombinant; tags: N-terminal GST; dsDNA, one strand shown
# T3 sequence: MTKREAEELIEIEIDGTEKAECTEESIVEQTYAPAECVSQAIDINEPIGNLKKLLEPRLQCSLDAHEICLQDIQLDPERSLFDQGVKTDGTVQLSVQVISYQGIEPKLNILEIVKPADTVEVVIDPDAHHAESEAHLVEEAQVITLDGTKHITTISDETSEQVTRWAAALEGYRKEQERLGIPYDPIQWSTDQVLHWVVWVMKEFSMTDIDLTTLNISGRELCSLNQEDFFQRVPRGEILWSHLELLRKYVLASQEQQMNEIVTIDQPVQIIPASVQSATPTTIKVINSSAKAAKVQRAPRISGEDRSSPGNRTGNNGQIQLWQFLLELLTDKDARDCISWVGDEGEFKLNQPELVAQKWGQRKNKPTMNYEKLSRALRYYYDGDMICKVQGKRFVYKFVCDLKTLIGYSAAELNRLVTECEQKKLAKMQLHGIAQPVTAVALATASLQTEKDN
# Summary of the method: as §1
# ERG = biological target: T4, ERG (Homo sapiens, UniProt P11308 1-479); conditions: protein: recombinant; tags: N-terminal GST; dsDNA, one strand shown
# T4 sequence: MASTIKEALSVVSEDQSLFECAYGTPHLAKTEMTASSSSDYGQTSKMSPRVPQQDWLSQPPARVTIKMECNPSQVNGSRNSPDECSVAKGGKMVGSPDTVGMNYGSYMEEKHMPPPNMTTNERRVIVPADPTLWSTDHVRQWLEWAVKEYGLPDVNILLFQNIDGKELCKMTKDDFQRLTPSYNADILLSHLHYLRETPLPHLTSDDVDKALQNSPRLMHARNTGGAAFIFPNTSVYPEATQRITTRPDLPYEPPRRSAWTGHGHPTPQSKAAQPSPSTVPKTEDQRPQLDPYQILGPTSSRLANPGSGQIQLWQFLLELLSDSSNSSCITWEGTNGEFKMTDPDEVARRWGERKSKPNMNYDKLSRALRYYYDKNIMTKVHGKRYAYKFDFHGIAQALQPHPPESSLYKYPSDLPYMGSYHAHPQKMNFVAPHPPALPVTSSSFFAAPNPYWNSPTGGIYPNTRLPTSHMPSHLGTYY
# Summary of the method: as §1
# ELF1 = ELF1 (Homo sapiens, UniProt P32519 1-619); conditions: protein: recombinant; tags: N-terminal GST; dsDNA, one strand shown
# Summary of the method: as §1
# EHF = biological target: T5, EHF (Homo sapiens, UniProt Q9NZC4 1-300); conditions: protein: recombinant; tags: N-terminal GST; dsDNA, one strand shown
# T5 sequence: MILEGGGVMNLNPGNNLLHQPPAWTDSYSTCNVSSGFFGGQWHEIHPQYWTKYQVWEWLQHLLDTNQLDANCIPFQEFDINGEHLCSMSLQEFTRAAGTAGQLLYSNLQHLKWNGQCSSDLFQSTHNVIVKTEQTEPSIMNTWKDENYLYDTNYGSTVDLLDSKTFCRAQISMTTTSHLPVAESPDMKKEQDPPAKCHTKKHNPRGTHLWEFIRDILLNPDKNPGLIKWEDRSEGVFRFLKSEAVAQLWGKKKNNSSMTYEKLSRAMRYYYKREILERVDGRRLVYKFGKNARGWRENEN
# Summary of the method: as §1
# SPI1 = SPI1 (Homo sapiens, UniProt P17947 1-270); conditions: protein: recombinant; tags: N-terminal GST; dsDNA, one strand shown
# Summary of the method: as §1
# SPIB = SPIB (Homo sapiens, UniProt Q01892 1-262); conditions: protein: recombinant; tags: N-terminal GST; dsDNA, one strand shown
# Summary of the method: as §1
# ELK3 = biological target: T6, ELK3 (Homo sapiens, UniProt P41970 1-407); conditions: protein: recombinant; tags: N-terminal GST; dsDNA, one strand shown
# T6 sequence: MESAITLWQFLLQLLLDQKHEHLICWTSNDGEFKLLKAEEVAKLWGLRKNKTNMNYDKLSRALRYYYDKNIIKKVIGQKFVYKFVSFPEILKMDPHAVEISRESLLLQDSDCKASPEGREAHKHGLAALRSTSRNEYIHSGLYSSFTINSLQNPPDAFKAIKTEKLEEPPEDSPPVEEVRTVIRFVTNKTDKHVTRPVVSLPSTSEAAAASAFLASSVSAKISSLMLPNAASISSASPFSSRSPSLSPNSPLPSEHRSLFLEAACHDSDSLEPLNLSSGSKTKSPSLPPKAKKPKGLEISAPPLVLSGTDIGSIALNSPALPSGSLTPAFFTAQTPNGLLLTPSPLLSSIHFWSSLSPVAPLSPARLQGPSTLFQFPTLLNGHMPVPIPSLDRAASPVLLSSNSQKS
# Summary of the method: as §1
# FEV = biological target: T7, FEV (Homo sapiens, UniProt Q99581 1-238); conditions: protein: recombinant; tags: N-terminal GST; dsDNA, one strand shown
# T7 sequence: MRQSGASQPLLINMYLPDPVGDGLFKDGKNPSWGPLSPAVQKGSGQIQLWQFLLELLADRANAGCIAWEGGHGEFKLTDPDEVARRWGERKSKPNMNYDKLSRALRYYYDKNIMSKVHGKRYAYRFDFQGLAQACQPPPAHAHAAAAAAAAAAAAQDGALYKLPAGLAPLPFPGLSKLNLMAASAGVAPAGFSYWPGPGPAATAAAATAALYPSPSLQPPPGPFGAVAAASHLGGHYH
# Summary of the method: as §1
# ETV5 = ETV5 (Homo sapiens, UniProt P41161 1-510); conditions: protein: recombinant; tags: N-terminal GST; dsDNA, one strand shown
# Summary of the method: as §1
# HSF1 = HSF1 (Homo sapiens, UniProt Q00613 1-529); conditions: protein: recombinant; tags: N-terminal GST; chain copies: 3; dsDNA, one strand shown
# Summary of the method: as §1
# SPIC = biological target: T8, SPIC (Homo sapiens, UniProt Q8N5J4 1-248); conditions: protein: recombinant; tags: N-terminal GST; dsDNA, one strand shown
# T8 sequence: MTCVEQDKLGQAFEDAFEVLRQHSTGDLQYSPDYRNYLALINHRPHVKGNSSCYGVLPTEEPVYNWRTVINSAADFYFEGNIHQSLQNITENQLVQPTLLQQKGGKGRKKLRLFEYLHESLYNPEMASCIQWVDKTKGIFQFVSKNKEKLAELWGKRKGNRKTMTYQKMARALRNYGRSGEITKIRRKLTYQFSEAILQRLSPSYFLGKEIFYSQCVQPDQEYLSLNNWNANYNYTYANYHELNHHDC
# Summary of the method: as §1
# ELF4 = ELF4 (Homo sapiens, UniProt Q99607 1-663); conditions: protein: recombinant; tags: N-terminal GST; dsDNA, one strand shown
# Summary of the method: as §1
# ELK4 = biological target: T9, ELK4 (Homo sapiens, UniProt P28324-2 1-405); conditions: protein: recombinant; tags: N-terminal GST; dsDNA, one strand shown
# T9 sequence: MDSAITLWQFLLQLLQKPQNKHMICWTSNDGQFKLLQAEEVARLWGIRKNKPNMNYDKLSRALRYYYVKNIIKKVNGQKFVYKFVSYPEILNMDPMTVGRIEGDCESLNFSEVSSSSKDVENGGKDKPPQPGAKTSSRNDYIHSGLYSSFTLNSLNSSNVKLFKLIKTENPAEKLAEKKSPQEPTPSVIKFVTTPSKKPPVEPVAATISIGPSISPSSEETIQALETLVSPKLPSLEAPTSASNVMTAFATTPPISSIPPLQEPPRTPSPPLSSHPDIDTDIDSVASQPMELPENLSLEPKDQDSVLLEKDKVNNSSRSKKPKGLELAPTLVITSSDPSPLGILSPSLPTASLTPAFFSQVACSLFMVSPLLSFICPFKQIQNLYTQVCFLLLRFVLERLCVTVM
# Summary of the method: as §1
# ETV2 = biological target: T10, ETV2 (Homo sapiens, UniProt O00321 1-342); conditions: protein: recombinant; tags: N-terminal GST; dsDNA, one strand shown
# T10 sequence: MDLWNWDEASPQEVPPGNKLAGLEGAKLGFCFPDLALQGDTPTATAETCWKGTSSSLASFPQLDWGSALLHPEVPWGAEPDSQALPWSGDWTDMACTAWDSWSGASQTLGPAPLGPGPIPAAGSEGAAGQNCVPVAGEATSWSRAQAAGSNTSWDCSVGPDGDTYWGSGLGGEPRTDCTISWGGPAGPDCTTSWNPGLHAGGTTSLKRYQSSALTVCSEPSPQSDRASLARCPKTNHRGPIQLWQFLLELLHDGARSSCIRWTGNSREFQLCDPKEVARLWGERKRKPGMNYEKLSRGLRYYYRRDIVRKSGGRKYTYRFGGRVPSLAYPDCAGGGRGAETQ
# Summary of the method: as §1
# ELF3 = biological target: T11, ELF3 (Homo sapiens, UniProt P78545 1-371); conditions: protein: recombinant; tags: N-terminal GST; dsDNA, one strand shown
# T11 sequence: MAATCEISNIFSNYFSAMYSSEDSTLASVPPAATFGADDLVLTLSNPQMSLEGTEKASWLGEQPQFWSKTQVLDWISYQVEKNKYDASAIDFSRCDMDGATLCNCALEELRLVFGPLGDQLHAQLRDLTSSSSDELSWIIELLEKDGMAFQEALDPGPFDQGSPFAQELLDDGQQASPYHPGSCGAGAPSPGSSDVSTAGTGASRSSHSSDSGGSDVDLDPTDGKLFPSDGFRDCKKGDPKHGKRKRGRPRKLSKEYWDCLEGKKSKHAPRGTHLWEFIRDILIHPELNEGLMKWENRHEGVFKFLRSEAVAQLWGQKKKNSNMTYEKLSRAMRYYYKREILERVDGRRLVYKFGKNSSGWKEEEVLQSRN
# Summary of the method: as §1
# CRX = CRX (Homo sapiens, UniProt O43186 1-299); conditions: protein: recombinant; tags: N-terminal GST; dsDNA, one strand shown
# Summary of the method: as §1
# ETV1 = ETV1 (Homo sapiens, UniProt P50549 1-477); conditions: protein: recombinant; tags: N-terminal GST; dsDNA, one strand shown
# Summary of the method: as §1
# Chain of ETV1 (P50549 whole entry): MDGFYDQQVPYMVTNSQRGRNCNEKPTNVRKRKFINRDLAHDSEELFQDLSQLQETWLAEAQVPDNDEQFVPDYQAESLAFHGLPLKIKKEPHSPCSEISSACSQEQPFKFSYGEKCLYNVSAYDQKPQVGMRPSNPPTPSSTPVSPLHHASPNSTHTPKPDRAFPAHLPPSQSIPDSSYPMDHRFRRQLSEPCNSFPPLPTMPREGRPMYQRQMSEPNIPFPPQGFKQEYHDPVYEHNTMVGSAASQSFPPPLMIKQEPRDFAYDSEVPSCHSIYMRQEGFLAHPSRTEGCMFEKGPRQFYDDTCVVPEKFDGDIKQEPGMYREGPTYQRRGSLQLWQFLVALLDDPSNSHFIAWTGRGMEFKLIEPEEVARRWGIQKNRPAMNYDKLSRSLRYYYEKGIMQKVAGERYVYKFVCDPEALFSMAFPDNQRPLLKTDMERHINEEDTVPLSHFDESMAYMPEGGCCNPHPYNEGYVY
# Chain of HSF1 (Q00613 whole entry): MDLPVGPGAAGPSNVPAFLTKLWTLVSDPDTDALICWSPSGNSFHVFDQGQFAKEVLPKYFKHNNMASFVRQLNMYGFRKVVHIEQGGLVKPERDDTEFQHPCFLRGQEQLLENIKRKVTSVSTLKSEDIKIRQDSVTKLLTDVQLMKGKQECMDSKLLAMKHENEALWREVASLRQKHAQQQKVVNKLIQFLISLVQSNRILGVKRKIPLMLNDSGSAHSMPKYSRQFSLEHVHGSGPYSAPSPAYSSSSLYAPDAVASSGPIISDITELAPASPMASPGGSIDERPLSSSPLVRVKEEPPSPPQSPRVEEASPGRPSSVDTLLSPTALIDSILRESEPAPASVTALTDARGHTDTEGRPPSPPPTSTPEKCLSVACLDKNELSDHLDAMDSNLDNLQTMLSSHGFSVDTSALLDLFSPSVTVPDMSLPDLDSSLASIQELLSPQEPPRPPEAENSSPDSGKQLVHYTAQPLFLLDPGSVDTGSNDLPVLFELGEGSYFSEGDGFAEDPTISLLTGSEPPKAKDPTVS
# Chain of CRX (O43186 whole entry): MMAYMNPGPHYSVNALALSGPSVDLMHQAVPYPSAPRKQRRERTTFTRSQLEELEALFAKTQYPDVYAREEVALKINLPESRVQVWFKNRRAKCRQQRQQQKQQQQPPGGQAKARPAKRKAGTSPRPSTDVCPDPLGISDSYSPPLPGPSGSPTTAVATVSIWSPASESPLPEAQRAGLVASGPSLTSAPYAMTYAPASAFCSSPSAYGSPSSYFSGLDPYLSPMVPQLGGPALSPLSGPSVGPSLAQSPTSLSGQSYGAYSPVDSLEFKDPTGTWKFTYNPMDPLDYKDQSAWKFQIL
# Chain of SPIB (Q01892 whole entry): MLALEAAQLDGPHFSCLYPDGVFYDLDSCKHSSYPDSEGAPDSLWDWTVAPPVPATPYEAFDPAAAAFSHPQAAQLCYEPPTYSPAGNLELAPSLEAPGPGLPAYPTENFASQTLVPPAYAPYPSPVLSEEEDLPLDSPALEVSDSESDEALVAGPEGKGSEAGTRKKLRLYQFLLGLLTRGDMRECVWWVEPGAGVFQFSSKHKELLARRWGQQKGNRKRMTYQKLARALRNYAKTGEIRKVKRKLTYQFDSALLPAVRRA
# Chain of ELF4 (Q99607 whole entry): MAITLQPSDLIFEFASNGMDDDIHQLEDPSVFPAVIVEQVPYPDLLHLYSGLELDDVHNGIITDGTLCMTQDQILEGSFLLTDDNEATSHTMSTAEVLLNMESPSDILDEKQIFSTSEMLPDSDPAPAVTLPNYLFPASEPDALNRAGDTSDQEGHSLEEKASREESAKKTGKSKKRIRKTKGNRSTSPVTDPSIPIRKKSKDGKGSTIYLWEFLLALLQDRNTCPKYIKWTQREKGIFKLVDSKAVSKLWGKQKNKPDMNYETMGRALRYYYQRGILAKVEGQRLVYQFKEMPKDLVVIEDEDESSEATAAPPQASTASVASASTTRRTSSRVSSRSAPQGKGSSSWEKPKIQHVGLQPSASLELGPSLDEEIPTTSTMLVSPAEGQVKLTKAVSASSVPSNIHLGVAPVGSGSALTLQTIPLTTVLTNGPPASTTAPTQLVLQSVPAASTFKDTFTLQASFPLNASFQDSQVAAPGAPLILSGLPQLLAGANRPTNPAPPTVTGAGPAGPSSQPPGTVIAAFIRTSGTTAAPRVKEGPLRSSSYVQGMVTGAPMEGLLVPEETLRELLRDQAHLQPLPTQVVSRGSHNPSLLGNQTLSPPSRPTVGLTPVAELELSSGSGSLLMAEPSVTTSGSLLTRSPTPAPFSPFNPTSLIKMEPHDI
# Chain of ELF1 (P32519 whole entry): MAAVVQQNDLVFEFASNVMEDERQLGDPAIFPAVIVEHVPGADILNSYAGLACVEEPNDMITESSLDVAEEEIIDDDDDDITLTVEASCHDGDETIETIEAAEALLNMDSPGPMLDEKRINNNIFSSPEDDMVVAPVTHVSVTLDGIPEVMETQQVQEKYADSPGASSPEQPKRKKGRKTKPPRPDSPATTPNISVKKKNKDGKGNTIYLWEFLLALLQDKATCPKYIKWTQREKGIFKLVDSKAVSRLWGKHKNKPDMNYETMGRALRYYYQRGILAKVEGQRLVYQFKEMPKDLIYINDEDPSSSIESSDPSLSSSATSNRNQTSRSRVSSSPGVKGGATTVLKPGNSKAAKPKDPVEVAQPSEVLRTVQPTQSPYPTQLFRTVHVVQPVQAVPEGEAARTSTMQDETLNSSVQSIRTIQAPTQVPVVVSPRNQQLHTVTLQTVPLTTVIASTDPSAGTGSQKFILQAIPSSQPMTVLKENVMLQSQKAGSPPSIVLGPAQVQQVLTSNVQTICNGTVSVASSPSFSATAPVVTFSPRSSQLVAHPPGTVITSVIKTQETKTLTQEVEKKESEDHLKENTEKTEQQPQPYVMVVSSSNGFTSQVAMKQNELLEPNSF
# Chain of ETV5 (P41161 whole entry): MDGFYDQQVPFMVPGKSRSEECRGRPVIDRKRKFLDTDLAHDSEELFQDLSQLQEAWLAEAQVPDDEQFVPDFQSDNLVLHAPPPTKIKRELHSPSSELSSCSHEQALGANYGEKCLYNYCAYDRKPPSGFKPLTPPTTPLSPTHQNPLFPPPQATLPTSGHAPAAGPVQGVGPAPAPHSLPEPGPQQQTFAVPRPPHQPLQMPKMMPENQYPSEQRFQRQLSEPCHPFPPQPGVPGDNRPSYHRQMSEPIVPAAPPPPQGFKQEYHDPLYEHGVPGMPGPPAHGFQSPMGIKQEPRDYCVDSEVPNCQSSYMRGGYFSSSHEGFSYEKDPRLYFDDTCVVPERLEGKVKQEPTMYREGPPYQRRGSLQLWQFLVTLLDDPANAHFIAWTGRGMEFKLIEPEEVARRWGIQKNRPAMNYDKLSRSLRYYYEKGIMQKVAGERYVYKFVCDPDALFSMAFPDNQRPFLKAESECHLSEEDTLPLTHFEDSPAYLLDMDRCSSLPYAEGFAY
sequence,measurement,setting,value
GTTGCT,binding signal,FLI1,"1.34 fold enrichment (6-mer frequency, TF over GST control)"
same,binding signal,ELK1,"1.26 fold enrichment (6-mer frequency, TF over GST control)"
same,binding signal,GABPA,"1.25 fold enrichment (6-mer frequency, TF over GST control)"
same,binding signal,ERG,"1.3 fold enrichment (6-mer frequency, TF over GST control)"
same,binding signal,ELF1,"1.31 fold enrichment (6-mer frequency, TF over GST control)"
same,binding signal,EHF,"1.35 fold enrichment (6-mer frequency, TF over GST control)"
same,binding signal,SPI1,"1.34 fold enrichment (6-mer frequency, TF over GST control)"
same,binding signal,SPIB,"1.28 fold enrichment (6-mer frequency, TF over GST control)"
same,binding signal,ELK3,"1.25 fold enrichment (6-mer frequency, TF over GST control)"
same,binding signal,FEV,"1.18 fold enrichment (6-mer frequency, TF over GST control)"
same,binding signal,ETV5,"1.28 fold enrichment (6-mer frequency, TF over GST control)"
same,binding signal,HSF1,"1.09 fold enrichment (6-mer frequency, TF over GST control)"
same,binding signal,SPIC,"1.28 fold enrichment (6-mer frequency, TF over GST control)"
same,binding signal,ELF4,"1.27 fold enrichment (6-mer frequency, TF over GST control)"
same,binding signal,ELK4,"1.33 fold enrichment (6-mer frequency, TF over GST control)"
same,binding signal,ETV2,"1.26 fold enrichment (6-mer frequency, TF over GST control)"
same,binding signal,ELF3,"1.16 fold enrichment (6-mer frequency, TF over GST control)"
same,binding signal,CRX,"1.06 fold enrichment (6-mer frequency, TF over GST control)"
same,binding signal,ETV1,"1.38 fold enrichment (6-mer frequency, TF over GST control)"
